In the library only some 8.1% were active in any assay of this set; here they are far more common.
ELG1 repair inh: inhibitors of ELG1-dependent DNA repair in HEK293T cells; Potency, µM (top dose mostly 46.1 µM), hits mostly inhibitors; HEK293T ELG1-luciferase reporter, luminescence, 16 h; DNA damage induced by 5-fluorouridine; hit rate 2.3% among 330,000; further: nearly all actives have a fitted effect of over 55% in size
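DMSO vehicle served as the neutral condition. Each well held 2,000 cells given 5-fluorouridine plus compound; after 16 hr at 37 °C/5% CO2, ONE-Glo was added and luciferase measured 30 min later.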
SW480 rerep: inducers of DNA re-replication in SW480 colon cancer cells; AID 624297; SW480 DNA re-replication, Hoechst DNA content imaging, 48 h; Potency, µM (titrated, usually from 46.1 µM), hits mostly activators; hit rate 1.8% among 340,000; further: nearly all actives have a fitted effect of over 55% in size
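Treated cells incubate 48 hr (37 C, 5% CO2), are stained 40 min with Hoechst, and nuclear fluorescence is enumerated; a rise in nuclei with high DNA signal marks re-replication.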
KB-V1 cytotox: kills drug-selected multidrug resistant KB-V1 cells | KB-V1 MDR cells viability, CellTiter-Glo, 72 h | Potency, µM (highest dose often 46.1 µM), actives largely listed as cytotoxic | hit rate 3.4% among 400,000; further: nearly all actives have a fitted effect of over 60% in size
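Cytotoxicity via CellTiter-Glo luminescence after 72 h compound exposure at 37 degrees C. Cells: drug-selected KB-V1 line, DMEM phenol-red free plus 10% FBS. Compounds tested at multiple concentrations; normalized data fitted to concentration-effect curves.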
MCF10A rerep: inducers of DNA re-replication in MCF 10A breast cells. hit rate 2.9% among 350,000. MCF 10A DNA re-replication, Hoechst nuclear intensity, 48 h. Potency, µM (titrated, usually from 46.1 µM), most hits filed as activators. AID 624296; further: nearly all actives have a fitted effect of over 50% in size
KB-3-1 tox: kills parental KB-3-1 adenocarcinoma cells; KB-3-1 viability, CellTiter-Glo ATP luminescence, 72 h; Potency, µM (doses to about 46.1 µM), actives largely listed as cytotoxic; hit rate 1.4% among 400,000; AID 1347075; further: nearly all actives have a fitted effect of over 60% in size
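72 h, 37 °C compound treatment of KB-3-1 parental cells; CellTiter-Glo added, 10 min, luminescence read. Data corrected against DMSO-only plates and normalized before curve fitting.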
A number is an active result; . = inactive; ? = inconclusive; / = not tested or not shown; [ ] = remark or other dose. The call rests on the fitted dose curve; in most records, active means well fitted curve in the direction sought with a large enough effect; inconclusive means small, poorly fitted or top-dose-only effect, or another doubt; inactive means no such curve, though single readings can be large; an effect the other way counts as inactive or inconclusive.

SMILES | ELG1 repair inh | SW480 rerep | KB-V1 cytotox | MCF10A rerep | KB-3-1 tox
CNc1nc(Nc2ccc(C)c(Cl)c2)c2cnn(C)c2n1 | ? | . | ? | ? | ?
Nc1cc2nsnc2cc1Br | . | 18.4µM | . | ? | .
O=C(NC(=S)Nc1ccc2oc(=O)ccc2c1)c1cc2ccccc2o1 | . | . | . | . | .
O=C(CCCN1C(=O)/C(=C/c2cccc(Br)c2)SC1=S)Nc1cccnc1 | 9.2µM | 18.4µM | . | 18.4µM | ?
S=C1Cc2ccccc2N1 | ? | ? | ? | ? | 5.8µM
CC(C)NS(=O)(=O)c1ccc(OCC(=O)NCC2CCCO2)c(Cl)c1 (stereo unspecified) | . | . | ? | . | .
CC1CCN(C(=O)c2scc3c2OCCO3)CC1 | 18µM | . | . | . | .
c1csc(-c2nc3c4ccccc4c4ccccc4c3[nH]2)c1 | ? | . | ? | ? | ?
CCCCC(=O)Oc1ccc2oc(-c3ccc(OC)cc3)cc(=O)c2c1 | / | / | 6.5µM | / | .
CNc1ccc(Br)cc(C(=O)/C=C/c2cccc(OC)c2OC)c1=O | ? | . | . | . | .
CC(C)(C)C(=O)N1CCN(c2ccc(Cl)cc2[N+](=O)[O-])CC1 | . | ? | ? | . | .
O=C(O)Cn1cc(F)c(=O)[nH]c1=O | / | ? | . | . | .
Cc1ccnc2c(O)cccc12 | / | / | . | / | .
O=S(=O)(c1cc(-c2nnc(-c3ccc(Br)cc3)o2)ccc1Br)N1CCCCCC1 | 21µM | . | . | . | ?
Cc1nc(=S)c2ccccc2[nH]1 | ? | . | . | . | .
COc1ccc(NC(=O)C2(C)Cc3c(-c4cccc(C(N)=O)c4)ccnc3O2)cn1 (stereo unspecified) | / | / | . | / | 9.2µM
CC(C)Cn1c(N)c(C(=O)NCC2CCCO2)c2nc3ccccc3nc21 (stereo unspecified) | 8.91µM | ? | ? | 2.06µM | .
COc1ccc(NCc2cc3ccccc3[nH]c2=O)cc1 | . | .[9.22 µM] | . | . | .
C=CCn1c(SCC(=O)Nc2c(C)n(C)n(-c3ccccc3)c2=O)nc2scc(-c3ccccc3)c2c1=O | 23µM | . | . | . | .
CC(C)Nc1ccc(Nc2ccnc3cc4ccccc4cc23)cc1 | . | . | ? | ? | 16µM
CCC(C)(C)C1CCC2(CC1)NC(=O)N(CC(=O)NCCOc1ccccc1)C2=O (stereo unspecified) | . | . | ? | . | ?
Cc1noc(C)c1C(=O)Nc1sc(C)c(-c2ccccc2)c1C#N | . | . | 4.11µM | . | 13µM
O=C(COC(=O)c1cc([N+](=O)[O-])ccc1N1CCOCC1)Nc1ccc(Cl)cn1 | . | ? | 13µM | ? | ?
NNC(=O)c1oc2nc(-c3ccccc3)cc(-c3ccccc3)c2c1N | 16µM | ? | . | 18µM | .
Cc1cc(C)cc(-n2ccn3c(CC(C)(C)CC(=O)O)nnc3c2=O)c1 | / | / | . | / | .
SMILES | ELG1 repair inh | SW480 rerep | KB-V1 cytotox | MCF10A rerep | KB-3-1 tox
OCCN1CCN(c2nccn3ccnc23)CC1 | / | / | . | / | .
Cn1cccc1CC(=O)N/N=C\c1c2ccccc2cc2ccccc12 | . | ? | . | ? | .
CCOC(=O)N1CCN(c2c(NCc3ccc(Cl)cc3)c(=O)c2=O)CC1 | . | 6.5µM | . | 10µM | 10µM
C[n+]1ccnc2ccccc21 | / | / | 10µM | / | 4.1µM
COc1ncnc2sc(-c3ccccc3)cc12 | ? | . | ? | . | .
CN(c1ccccc1)S(=O)(=O)c1ccc(NC(=O)c2ccccc2C(=O)O)cc1 | / | . | . | . | .
c1ccc(COc2ncnc3c2ncn3CCCNCc2cccs2)cc1 | / | / | ? | / | .
O=C(Nc1cccc(C(F)(F)F)c1)c1ccc2c(c1)nnn2C1CCCC1 | / | / | . | / | .
COC(=O)C1=C(N)Oc2cc(C)n(CC3CCCO3)c(=O)c2C1c1ccccc1OC (stereo unspecified) | . | . | . | . | .
C=CCN(c1ccccc1)S(=O)(=O)c1cccc(C(=O)NC2CCN(Cc3ccccc3)CC2)c1 | . | ? | ? | ? | 21µM
Cc1cccc(S(=O)(=O)c2c(N)n(-c3ccccc3)c3nc4ccccc4nc23)c1 | . | . | 2.9µM | . | .
Cc1cccc(CN2C(=O)N/C(=C/c3ccc(C)s3)C2=O)c1 | . | ? | 14.6µM | 7.31µM | 23.1µM
Cc1ccn2c(NC(=O)C(C)(C)Oc3ccc(Cl)cc3)c(-c3cccs3)nc2c1 | ? | . | . | ? | 25.9µM
COc1ccc(N(C(=O)CCl)C(C(=O)NCCc2ccccc2)c2cccs2)cc1Cl (stereo unspecified) | ? | ? | 13µM | 6.51µM | 8.2µM
CCCn1nc(C(=O)Nc2cc(S(=O)(=O)Nc3ccc(OC)cc3)ccc2O)c2ccccc2c1=O | 16.4µM | . | ? | ? | .
CCCCNc1ccc(/C=C2\C=Cc3ccccc32)cc1 | / | / | . | / | ?
O=C(CN1CCSC1=O)N1CCN(S(=O)(=O)c2ccccc2)CC1 | . | . | . | . | .
COc1ccc(CCC(=O)Nc2nc(-c3ccncc3)cs2)cc1 | . | / | / | / | /
CC(=O)Nc1ccc(C2CC(c3ccc(Cl)cc3)=NN2c2ccccc2)cc1 (stereo unspecified) | ? | 1.5µM | . | . | .
COc1ccc(CNC(=O)c2sc(=O)n(Cc3ccc(C)cc3)c2C)cc1 | / | / | 20.6µM | / | .
OCc1nc2ccccc2n1CC(O)Cn1ccc2ccccc21 (stereo unspecified) | . | . | 21µM | . | ?
Cc1cc(C)c(C)c(OCCOCCN2CCN(C)CC2)c1 | . | . | . | 20.6µM | .
O=C(CCc1ccc(O)c(O)c1)N/N=C/c1ccc2c(c1)OCO2 | 5.8µM | . | . | ? | .
COc1ccc(C2c3c(n(C)c4ccccc34)C(=O)N2CC(=O)Nc2ccc(Cl)cc2)cc1 (stereo unspecified) | / | / | . | / | .
CC1CCCN(c2ccc([N+](=O)[O-])cc2C(=O)c2ccccc2)C1 (stereo unspecified) | . | 4.1µM | . | ? | ?
SMILES | ELG1 repair inh | SW480 rerep | KB-V1 cytotox | MCF10A rerep | KB-3-1 tox
O=C(CCCOc1ccc(Cl)cc1Cl)N1CCc2ccccc2C1 | . | 2.59µM | ? | 3.26µM | .
COc1ccc(-c2c(C)c3ccc(O)c(CN4CCCC(C)C4)c3oc2=O)cc1OC (stereo unspecified) | / | / | . | / | .
O=C(Nc1ccccc1)[C@@H]1CC=C[C@@H]2CCN(C3CC3)C(=O)[C@@H]21 | / | / | . | / | .
CCN(CC)c1ncnc2c1ncn2[C@H]1CN(Cc2ccccc2)C[C@@H](COC(C)=O)O1 | / | / | . | / | .
O=C(c1ccccc1Cl)n1nc(-c2cccnc2)nc1NCc1ccc(F)cc1 | / | / | . | / | .
O=C(Cc1sc(Nc2ccccc2)nc1-c1ccccc1)NCc1ccccc1 | ? | ? | ? | ? | 16µM

Screening data (PubChem BioAssay)
